Screening data: PubChem, Broad Institute
NSD2 inh = blocks human histone methyltransferase NSD2; NSD2 peptide methylation, AlphaScreen, 120 min; inhibition, % at 12.5 µM; 310,000 compounds, 0.54% hits; AID 743445
Target sequence (O96028 whole entry, looked up): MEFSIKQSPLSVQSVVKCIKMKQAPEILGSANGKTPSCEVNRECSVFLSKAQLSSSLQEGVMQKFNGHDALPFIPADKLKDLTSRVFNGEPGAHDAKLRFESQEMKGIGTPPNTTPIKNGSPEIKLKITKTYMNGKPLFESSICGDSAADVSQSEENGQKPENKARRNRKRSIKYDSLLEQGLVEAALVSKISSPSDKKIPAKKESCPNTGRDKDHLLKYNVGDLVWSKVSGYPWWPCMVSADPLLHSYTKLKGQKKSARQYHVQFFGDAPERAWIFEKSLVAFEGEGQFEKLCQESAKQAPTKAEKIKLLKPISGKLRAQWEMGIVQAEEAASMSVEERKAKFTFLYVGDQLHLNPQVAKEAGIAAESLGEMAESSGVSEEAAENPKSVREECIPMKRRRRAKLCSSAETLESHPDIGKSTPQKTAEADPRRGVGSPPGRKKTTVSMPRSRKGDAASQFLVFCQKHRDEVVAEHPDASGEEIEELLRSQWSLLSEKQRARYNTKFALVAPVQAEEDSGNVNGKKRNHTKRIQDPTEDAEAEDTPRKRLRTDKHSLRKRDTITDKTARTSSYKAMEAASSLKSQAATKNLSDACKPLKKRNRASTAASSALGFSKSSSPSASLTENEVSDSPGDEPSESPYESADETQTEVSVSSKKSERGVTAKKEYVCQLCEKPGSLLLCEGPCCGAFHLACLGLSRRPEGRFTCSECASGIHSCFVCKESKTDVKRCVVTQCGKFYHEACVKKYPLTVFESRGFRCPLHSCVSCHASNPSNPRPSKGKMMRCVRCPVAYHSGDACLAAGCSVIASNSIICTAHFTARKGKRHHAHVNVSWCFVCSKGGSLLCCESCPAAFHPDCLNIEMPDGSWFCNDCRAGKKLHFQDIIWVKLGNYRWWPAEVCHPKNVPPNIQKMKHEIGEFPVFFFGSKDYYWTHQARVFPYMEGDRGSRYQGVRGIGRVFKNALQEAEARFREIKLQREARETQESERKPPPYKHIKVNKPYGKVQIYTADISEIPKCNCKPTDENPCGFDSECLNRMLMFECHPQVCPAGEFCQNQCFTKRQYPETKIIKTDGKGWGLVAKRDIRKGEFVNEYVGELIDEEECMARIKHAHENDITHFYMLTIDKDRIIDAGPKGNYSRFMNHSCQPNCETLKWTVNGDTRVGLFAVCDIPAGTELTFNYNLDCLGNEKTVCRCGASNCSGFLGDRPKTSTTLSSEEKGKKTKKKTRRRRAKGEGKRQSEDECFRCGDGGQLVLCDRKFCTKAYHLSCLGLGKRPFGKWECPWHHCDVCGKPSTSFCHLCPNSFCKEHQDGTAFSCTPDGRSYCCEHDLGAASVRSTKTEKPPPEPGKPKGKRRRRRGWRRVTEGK
INS-1E GSIS act = GLuc luminescence reporter in INS-1E cells, primary screen for activators of glucose-dependent secretion of insulin. INS-1E GLuc reporter insulin secretion, 2-3 h. 370,000 compounds, 0.61% hits. activation, % at 16.6 µM. AID 743287;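 active = lowest replicate activation of at least 40%, so every replicate reaches that level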;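 also: 0% = median of neutral control wells and 100% = median of IBMX positive control wells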
Wnt act = Wnt/beta-catenin pathway activation | Wnt/beta-catenin reporter cell assay, activator, plate reader | activation, % at 9.35 µM | 300,000 compounds, 1.2% hits | AID 743398; in the data active = activation above about 30%, passing the limit was not always enough; inconclusive = no clear call, values can overlap the other calls;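 also: 0% = neutral control wells and 100% = positive control wells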
miR-122 sensor = blocks miR-122 activity in Huh7 sensor cells; Huh7 miR-122 Renilla luciferase sensor, 48 h; neutral wells = 0, positive control = 100; activation (reporter increase), % at 12.5 µM; 340,000 compounds, 0.3% hits;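 active = mean replicate activation score at least 90 and every replicate individually at or above 90; inconclusive = only one of the two criteria met; inactive = neither criterion met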;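 also: higher luciferase means less miR-122 activity so hits act as miR-122 inhibitors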
MITF act = MITF TRPM1 promoter activation in melanoma cells; SK-MEL-5 TRPM1-promoter luciferase, 24 h; % of positive control, neutral wells = 0; activation, % at 12.5 µM; 300,000 compounds, 0.75% hits; AID 588334;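 active = mean activation of at least 80% with every replicate also reaching 80%; inconclusive = mean reaches 80% but some replicate falls short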;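 also: 0% = neutral control wells and 100% = parthenolide positive control wells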
Dyrk1A ADPGlo = Dyrk1A (rat) kinase inhibition. Q63470. ADP-Glo luminescence, NFATc1 peptide. inhibition, % at 12.5 µM. 310,000 compounds, 0.43% hits;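 also: plate controls were vehicle with enzyme for no effect and no enzyme for full effect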
An asterisk follows results filed as active; ? = inconclusive; . = no result given; [ ] = dose if it differs, or a comment. Compounds with a hit are over-represented: about 2.4% of the library has one in this group of screens. Rule as the data show it, unless noted: active = inhibition above about 50%; inactive = the rest.

SMILES	NSD2 inh	INS-1E GSIS act	Wnt act	miR-122 sensor	MITF act	Dyrk1A ADPGlo
COc1ccc(NC(=O)N[C@H]2CC[C@@H](CCNC(=O)Cc3ccncc3)O[C@@H]2CO)cc1	.	0	.	.	.	.
O=C(N[C@H]1CC[C@@H](CCNS(=O)(=O)Cc2ccccc2)O[C@H]1CO)c1ccc2c(c1)OCO2	.	8	.	.	.	.
N#Cc1cnn2c1nc(N1CCCCC1)c1ccccc12	0	.	.	134*	.	7
COc1cc(NC(=O)c2ccco2)c(OC)cc1NC(=O)c1cc(OC)c(OC)c(OC)c1	5	-4	1	-22	.	3
CCN=C1S/C(=C\c2ccc(O)c(OCC)c2)C(=O)N1CC	12	57*	-4	.	28	2
CC1(C)CC(=O)c2cnc(N3CCc4ccccc43)nc2C1	-13	20	39*	.	.	.
CC(C)[C@@H]1C(=O)N[C@@H](c2ccc(F)cc2)CC=CC[C@H](C)Oc2ccccc2C(=O)N1C (mixture of isomers)	.	-8	.	.	.	.
CCn1c(-c2ccccc2)csc1=Nc1ccc(O)cc1	27	-10	66*	.	60	2
C[C@@H]1CN([C@H](C)CO)C(=O)Cc2cc(N(C)C)ccc2O[C@@H]1CN(C)Cc1ccc(C(=O)Nc2ccccc2N)cc1	.	0	.	130*[16.7 µM]	.	.
Cc1ccccc1OCC(=O)N/N=C/c1ccc([N+](=O)[O-])o1	12	-2	2	.	-77	3
COc1ccc(C2CC(=O)C(c3ccc(C)cc3)=CN2Cc2ccccc2)cc1 (centres undefined)	.	159*	3	.	.	.
COc1ccc(C(=O)Nc2ccc3c(c2)OCCO3)c(OC)c1	-1	12	55*	-6	.	.
NC(CCc1ccccc1)c1csc(Nc2ccc(C(F)(F)F)cn2)n1 (centres undefined)	1	308*	-2	3	.	.
CCOc1ccc2nc(SCC(=O)N3CCCCCC3)c(C#N)cc2c1	18	.	.	20	.	17
CN(C)C(=O)[C@@H]1[C@@H](CO)[C@@H]2Cn3c(ccc(-c4cccc(F)c4)c3=O)[C@H]1N2Cc1ccccc1	.	-11	.	.	.	.
N/C(=N\N=C\c1ccc(O)cc1)c1nonc1N	11	-4	49*	2	65	0
CCC(CC)CN1CCN=C1Nc1ccccc1	.	59*	2	-2	-1	3
COc1cccc(-c2cc(C(F)(F)F)nc(-n3cncn3)n2)c1	6	65*	.	-4	3	5
O=S(Cc1ccc(Cl)cc1)CC(O)(c1ccccc1)c1ccccc1 (centres undefined)	-1	.	-15	147*	.	0
Cc1ccc(-c2cc(N)n(-c3ccc(F)cc3)n2)cc1	4	1	9	.	100*	-2
Cc1noc(C)c1NC(=O)N(C)C[C@H]1Oc2ccc(NC(=O)Nc3cccc4ccccc34)cc2CC(=O)N([C@H](C)CO)C[C@H]1C	.	4	.	26[16.7 µM]	.	.
C(#Cc1ccccc1)Cn1nnc2ccccc21	-1	.	.	23	86*	-4
C[C@@H]1CN([C@H](C)CO)C(=O)c2cc(C#CC3(O)CCCC3)cnc2O[C@H]1CN(C)Cc1ccccc1	.	7	.	8[16.7 µM]	.	.
N/C(=N\OC(=O)COc1ccccc1)c1ccncc1	-2	.	3	.	40	0
CN(C)CCNc1ncnc2c1sc1nc(N3CCOCC3)c3c(c12)CC(C)(C)SC3	9	.	-9	-56	.	10
SMILES	NSD2 inh	INS-1E GSIS act	Wnt act	miR-122 sensor	MITF act	Dyrk1A ADPGlo
CNCCOc1nc(N2CCOCC2)nc(C)c1[N+](=O)[O-]	-3	18	-3	-1	2	1
CO[C@@H]1CN(C)C(=O)c2cc(NC(=O)Nc3ccccc3)ccc2OC[C@@H](C)N(C(=O)CN(C)C)C[C@H]1C	.	-6	.	4[16.7 µM]	.	.
Cc1cc(-c2ccc3c(c2)COc2c4ccccc4nn2-3)on1	.	4	45*	-4	64	.
CO[C@H]1CC[C@@H]2CCN(C)C(=O)[C@H](C)[C@H](OC)CN(C)C(=O)c3cccc(C#N)c3OC[C@@H]1O2	.	2	.	.	.	.
C(=C\c1ccccc1)/C=N/N1CCN(c2ccccn2)CC1	3	.	.	-8	85*	4
O=C(Nc1ccccc1NC(=O)c1csnn1)c1csnn1	-2	13	-1	.	.	2
CCCn1c(C)cc(C(=O)Cn2nnc3ccccc3c2=O)c1C	5	-13	46*	7	67	2
C[C@H](CO)N1C[C@H](C)[C@H](CN(C)C(=O)Nc2ccc(F)cc2)Oc2ncc(/C=C/c3ccccc3)cc2C1=O	.	-28	.	.	.	.
CCN(CC)S(=O)(=O)c1cc(C(=O)N=c2sccn2C)ccc1OC	0	-6	-1	.	-18	0
O=C(/C=C(\Nc1cc(Cl)c(F)c(Cl)c1)c1ccccc1)c1ccccc1	.	157*	15	.	.	.
O=C(C[C@@H]1C[C@H]2c3cc(NC(=O)Nc4ccc(C(F)(F)F)cc4)ccc3O[C@H]2[C@@H](CO)O1)NCc1ccc(Cl)cc1	.	-5	.	3[16.7 µM]	.	.
Cc1ccc(Sc2ncccc2N)cc1	-2	-44	7	-3	.	.
CCOC(=O)c1cc2sccc2n1CC(=O)N1c2ccccc2CC1C (centres undefined)	-6	472*	-2	.	-64	-2
Clc1ccccc1OCCn1nnc2ccccc21	-3	3	19	-8	81*	5
COc1ccc2c(c1)CCc1c(C(=O)NC3CCCCC3)noc1-2	5	-29	.	-4	91*	-3
N#Cc1c(-c2ccncc2)cc(-c2ccc(F)cc2)nc1N	-6	49*	1	3	.	3
CCN(C(=O)COC(=O)CNC(=O)C12CC3CC(CC(C3)C1)C2)C1CCS(=O)(=O)C1 (centres undefined)	-5	-3	-1	-3	-2	-4
COc1ccc2cc(-c3ccccc3)c(=O)oc2c1	-15	-4	42*	.	36	-1
CC(=O)N1CCN(c2ccccc2NC(=O)c2cccs2)CC1	-2	23	1	2	-7	-1
COc1ccc(OC)c(-c2csc(NC(=O)Cc3ccccc3F)n2)c1	.	3	2	117*	47	2
O=C(NC1CCCCC1)c1cccnc1Sc1ccccc1	-1	62*	-3	-1	3	-1
Cc1ccc(C(C(=O)NC2CCCCC2)N(CCCN2CCOCC2)C(=O)c2snc(C(N)=O)c2N)cc1 (centres undefined)	35	-3	1	-1	14	-1
CCCN1C[C@H](C)[C@H](OC)CN(C)C(=O)c2cc(NC(=O)C3CCOCC3)ccc2OC[C@H]1C	.	13	.	8[16.7 µM]	.	.
O=C1Nc2ccc([N+](=O)[O-])cc2OC1CCN1CCN(Cc2ccccc2)CC1 (centres undefined)	5	-11	1	.	1	7
COc1ccc(-c2cnc3c(c2)C(=O)N([C@H](C)CO)C[C@H](C)[C@@H](CN(C)C)O3)cc1	.	7	.	36[16.7 µM]	.	.
Cc1ccsc1/C=N/n1c(-c2ccccc2)n[nH]c1=S	2	-4	-1	.	-15	2
CC(C)=C[C@H]1C[C@H](C)[C@H]2CC[C@H](C)c3c(O[C@@H]4OC[C@@H](O)[C@H](O)C4O)c(O)c(C)c1c32 (some centres undefined)	.	122*	-6	-11	-1	5
Cc1ccc(S(=O)(=O)N(C)C[C@H]2Oc3ccc(NC(=O)Nc4ccc(F)cc4)cc3C(=O)N([C@H](C)CO)C[C@H]2C)cc1	.	-5	.	55[16.7 µM]	.	.
Cc1cc2[nH]c3c(c[n+](C)c4ccccc34)c2cc1C	15	-22	-9	.	-100	4
